Bioassay records deposited in PubChem by Buhrlage Lab, Dana-Farber Cancer Institute and Novartis Institutes for BioMedical Research (Cambridge, Mass).
Sampled rows, rich in hits. Any-hit rate of the full collection: about 12%.
USP8 block: inhibitors of human USP8 deubiquitinase | purified USP8, Ub-rhodamine cleavage fluorescence, 30 min | inhibition, % at 20 µM | 47,000 tested, 4.2% active | AID 1645853, 2021
USP30 inh: inhibitors of human USP30 deubiquitinase | AID 1645860, 2021 | inhibition, % at 25 µM | purified USP30, Ub-rhodamine cleavage fluorescence | 47,000 tested, 5.3% active
USP17 inh: inhibitors of human USP17 deubiquitinase; purified USP17, Ub-rhodamine cleavage fluorescence, 3 h; 47,000 tested, 6.5% active; AID 1645855, 2021; inhibition, % at 50 µM
Target sequence (A8MUK1 whole entry, looked up): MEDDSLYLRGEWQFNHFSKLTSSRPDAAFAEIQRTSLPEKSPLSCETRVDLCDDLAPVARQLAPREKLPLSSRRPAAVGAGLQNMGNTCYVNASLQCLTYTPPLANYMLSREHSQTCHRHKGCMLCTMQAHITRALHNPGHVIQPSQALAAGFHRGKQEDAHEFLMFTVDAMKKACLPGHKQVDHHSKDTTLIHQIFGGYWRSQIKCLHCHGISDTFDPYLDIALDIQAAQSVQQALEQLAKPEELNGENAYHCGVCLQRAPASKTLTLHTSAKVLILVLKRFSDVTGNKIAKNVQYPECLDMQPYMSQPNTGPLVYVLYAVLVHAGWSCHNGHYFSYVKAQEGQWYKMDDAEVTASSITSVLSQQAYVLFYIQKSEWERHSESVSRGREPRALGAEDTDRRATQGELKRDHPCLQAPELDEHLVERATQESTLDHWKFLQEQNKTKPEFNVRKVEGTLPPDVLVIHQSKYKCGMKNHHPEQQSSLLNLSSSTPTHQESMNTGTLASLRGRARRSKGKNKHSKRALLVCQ
An asterisk follows results filed as active; nt = not tested or not shown. No stated cut-off is given here; in the data, active means inhibition above about 30%; inactive means the rest.

SMILES	USP8 block	USP30 inh	USP17 inh
COc1ccccc1CC(=O)N1CCC2(CC1)Nc1cccnc1NC2=NC1CCCC1	-79	-333	-142
Cc1ccc2nc(NC(=O)CSc3nnc(-c4ccncc4)n3C3CC3)sc2c1	-1	-25	57*
COC(=O)[C@@]12Oc3ccc(-c4ccc5c(c4O)C(O)=C4C(=O)C[C@H](C)[C@H](O)[C@]4(C(=O)OC)O5)c(O)c3C(O)=C1C(=O)C[C@H](C)[C@H]2O	7	21	-25
COc1cccc(C(=O)N2C[C@H]3NC(=O)c4ccccc4C(=O)[C@@]3(C)C2)c1	12	21	6
O=C(CCCCCn1c(=O)[nH]c2ccccc2c1=O)Nc1ccccc1Br	18	35*	16
O=C(c1cc(C2CC2)on1)N1CCc2ccccc2C1	-4	-33	-5
CCN1CCc2nc(NC(=O)CCCOc3ccc(C(C)=O)cc3)sc2C1	-23	36*	44*
O=C(Nc1ccc(N2CCN(C3CCCCC3)C2=O)nc1)c1ccc2c(c1)OCO2	0	-1	-2
COc1ccc(-c2[nH]ncc2CN2CCN(c3ccc(F)cc3)CC2)cc1	-115	-16	-35
O=c1cc(CN2CCc3ccccc3C2)nc2nc(NCc3ccccc3)[nH]n12	0	13	12
Cc1cc(C(=O)N2CC[C@@H]3CNS(=O)(=O)[C@@H]3CC2)no1	1	12	0
O=C(O)c1cn2c3c(cccc3c1=O)CCC2	29	3	5
COc1ccc(-c2cc(C(=O)Nc3ccc4c(c3)OCO4)c3ccccc3n2)cc1	6	-55	12
Cc1ccc(NC(=O)Cn2c(=O)n(CCC(=O)NCCc3ccc(Cl)cc3)c(=O)c3ccccc32)cc1	18	20	16
COc1cccc(C(=O)N2CCC3(CC2)CC(=O)c2ccccc2O3)c1	-9	5	-7
COc1cccc(N2CCN(C(=O)C3CCCN(S(=O)(=O)N4CCCCCC4)C3)CC2)c1 (stereo unspecified)	17	15	6
CCOC(=O)c1cc2c(ccn2C)n1CC(=O)N(Cc1ccccc1)c1ccc(F)cc1	39*	-218	24
C=C(C)Cn1c(N2CCC(Cc3ccccc3)CC2)nc2c1c(=O)[nH]c(=O)n2C	-4	37*	30
Cc1noc(C)c1-c1ccc(S(=O)(=O)Nc2ccccc2)cc1	29	30*	8
O=C(NC1CCCC1)c1cc(-c2cccnc2)n(-c2ccccc2)n1	21	33*	24
Cc1sc(NC(=O)CN2CCCCCC2)nc1-c1ccc2c(c1)CCN2C(=O)C(C)C	-63	-18	21
CC(=O)N1CCN(c2nc3c(s2)CC(C(=O)NCc2cccnc2)CC3)CC1 (stereo unspecified)	-11	-17	-8
CC(=O)Nc1nsc(N2CCC(C(=O)N3CCN(c4cccc(C)c4C)CC3)CC2)n1	-65	-3	-23
c1ccc(-c2cc3c(NCc4ccccn4)ncnc3s2)cc1	21	26	35*
COc1ccc(-c2cc(C(=O)N3CCN(c4ccccn4)CC3)[nH]n2)cc1	14	11	46*
SMILES	USP8 block	USP30 inh	USP17 inh
COc1ccc(C(=O)CSc2nnc3n(Cc4ccc(C)cc4)c(=O)c4ccccc4n23)cc1OC	5	45*	25
COc1ccc(CNC(=O)NCc2nnnn2-c2ccccc2)cc1OC	5	5	-2
Cc1nc(C2CCN(C(=O)Cn3cncn3)CC2)c2sccn12	13	19	13
O=C(CCN1C(=O)c2ccccc2S1(=O)=O)Nc1ccccc1C(=O)O	0	-3	-18
COc1ccc2c(=O)c3c(oc2c1)C(=O)N(CCN1CCOCC1)C3c1ccc(F)cc1 (stereo unspecified)	5	-3	-2
O=C(Nc1ccc(CN2CCOCC2)cc1)c1cccc([N+](=O)[O-])c1	-2	-3	-32
COc1ccc(C(C)=O)cc1COC(=O)/C=C/c1ccc2c(c1)OCO2	16	-18	8
CSc1nc(OCC(=O)c2ccccc2)c2c3c(sc2n1)COC(C)(C)C3	3	9	2
COc1ccc(OC)c(C2c3[nH]c4ccccc4c3C[C@@H]3C(=O)N(CCCn4ccnc4)CC(=O)N23)c1 (stereo partly specified)	-24	-58	5
C/C=C/C=C/C=C/C=C/C=C/C=C/C=C/C(=O)N(C)C1C(=O)NC(CC(C)C)C(=O)NC(C)C(=O)NC(C)C(=O)NC(CCC(N)=O)C(=O)OC1C (stereo unspecified)	-257	-306	-104
O=C(c1cc(F)ccc1-n1cnnn1)N1CCN(c2ccccc2)CC1	5	12	13
O=C(Nc1ccc(N2CCOCC2)cc1)C(Cc1ccccc1)NS(=O)(=O)c1ccc2c(c1)OCCO2 (stereo unspecified)	-12	-10	-7
CCOc1ccc(C(=O)CCC(=O)Nc2cccc(S(=O)(=O)Nc3cccc(Cl)c3)c2)cc1	0	-47	32*
O=C(CSc1n[nH]c(-c2ccccc2)n1)NCC1CCCO1 (stereo unspecified)	0	-2	-7
O=C(NC1CCCCC1)C(c1ccccc1)N(C(=O)c1cccs1)c1ccc2c(c1)OCO2 (stereo unspecified)	12	12	2
O=C(Nc1ccccc1)c1noc2c1CCc1sccc1-2	4	4	37*
CC1=C(C)C(c2c(-c3ccc(C)cc3)[nH]c3ccccc23)N(C(C)(C)C)C1=O (stereo unspecified)	90*	10	94*
COCCCN1CC(=O)N2Cc3[nH]c4ccccc4c3C[C@@H]2C1=O	-1	0	nt
Cc1nn(-c2ccccc2)cc1-c1noc(C(=O)NCc2ccco2)n1	1	24	12
COc1cc(NC(=O)c2ccco2)c(C(=O)OCC(=O)c2c[nH]c3ccccc23)cc1OC	44*	-214	-19
COc1cc(C2CC(=O)C3=C(C2)Nc2ccccc2N(C(=O)c2ccccc2)C3c2ccc(C)cc2)cc(OC)c1OC (stereo unspecified)	-8	-11	-11
COc1ccc(NC(=O)c2nnc(C(=O)NCc3ccccc3F)s2)cc1	-14	-2	5
CSc1ccc(/C=C/c2nc(-c3ccccc3O)n[nH]2)cc1	64*	9	46*
Cc1c(C)c(C)c2[nH]c(-c3ccc4c(c3)OCO4)nc2c1C	10	49*	47*
COc1ccc(C(=O)NCCS(=O)(=O)N2CCN(c3ccccc3)CC2)cc1	-4	-6	40*
Cn1cc(CN2CC[C@H]3C[C@H](C(=O)Nc4cccnc4)O[C@@H]3C2)cn1	-27	37*	nt
O=C1NC2(CCN(C(=O)CSc3ccncc3)CC2)Nc2ccccc21	20	5	12
CNC(=O)C(C)[C@H]1C(=O)/C(=C(O)/C=C/C(C)=C/[C@@H](C)[C@H]2O[C@@]3(C)O[C@H](C=C[C@@]34CO4)[C@@H]2C)C(=O)N1[C@@H]1CC[C@H](O)[C@H](C)O1 (stereo partly specified)	-48	-77	-61
COc1ccc(-c2cc3c(=O)n(CC(=O)Nc4cc(F)ccc4C)ccn3n2)cc1	28	20	4
CN(C)c1cccc(C(=O)N(C(=O)c2cccc(N(C)C)c2)c2ncccn2)c1	-97	-16	-18
